Shown are actives, neighbours in structure and some others; about 9.7% of the full set was active somewhere.
M1 antag: antagonists of rat M1 muscarinic receptor; 64,000 tested, 3.4% active; B-score at 10 µM; CHO-M1 cells, Fluo-4 calcium, ACh EC80 antagonist mode; stronger effect = lower value; P08482; AID 628;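 active means calcium fluorescence response, raw or row-and-column corrected B-score, differing from the plate sample mean either way at a set confidence level, mostly lower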
BAP1 inh: inhibitors of human BAP1 deubiquitinase. Q92560. recombinant BAP1, Ub-AMC hydrolysis fluorescence kinetic; stronger effect = lower value. calls only at 20 µM. 72,000 tested, 0.48% active. AID 436;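 active means activity remaining at or below 50% of control, provided the compound also passes the data quality filters; inactive means the rest, including low values that fail the filters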;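 further: 100% = DMSO wells rate and 0% = substrate alone blank rate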
M1 ag: activates the M1 muscarinic receptor | CHO-M1 cells, Fluo-4 calcium fluorescence, agonist mode; stronger effect = higher value | B-score at 10 µM | 64,000 tested, 3% active | AID 626;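 active means fluorescence rise, raw or as B-score row- and column-corrected plate score, outside the 99.7% band of its plate's samples, either direction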
Abs 340nm: compound absorbs light at 340 nm; AID 708; 65,000 tested, under 10 active; fold change at 10 µM; compound absorbance at 340 nm, fold over control;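 active means at 10 µM dose, initial 340 nm absorbance at least 2 fold that of control wells; inactive means change under 2 fold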;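 further: initial absorbance extrapolated from kinetic A340 decline of NADH oxidation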
WNV NS2B-NS3 inh: blocks West Nile virus NS2B-NS3 protease activity; P06935; WNV NS2B-NS3 protease, fluorogenic substrate Ex360/Em465; stronger effect = lower value; z-score (no concentration beside the values); 65,000 tested, 0.18% active; in the data active means z-score below about -3
Autofluor 339: intrinsic fluorescence of library compounds, ex339/em460 – biochemical, MLSMR library, data from DPM-DC assay, artefact control, profiling panel | 65,000 tested, 5.5% active | compound autofluorescence, ex339/em460 nm, NADH buffer; stronger effect = higher value; 1 = no-compound wells, NADH background | fluorescence fold increase at 10 µM;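 active means at 10 µM, mean starting fluorescence two-fold or more over control wells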;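 further: signal is the first read of a kinetic run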
M1 agonist conf: confirmation of rat M1 muscarinic receptor agonists; 1,700 tested, 19% active; fluorescence change (max-min) at 10 µM; CHO-M1 cells, Fluo-4 calcium fluorescence, agonist mode; actives lie on both sides; AID 1488; shares compounds with M1 ag;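 active means fluorescence change differs from the solvent-only DMSO control mean at a set confidence level in both duplicate runs; inconclusive means differs from solvent-only control mean in just one of two runs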;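 further: an EC20 dose of acetylcholine follows compound addition during the same imaging run; raw fluorescence intensity difference in instrument units with no normalization to controls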
M4 agonist ctr: counter-screen for M1 agonists: activity at rat M4 receptor; AID 1741; CHO M4/Gqi5 cells, Fluo-4 calcium fluorescence, agonist mode; actives lie on both sides; 1,700 tested, 9% active; shares compounds with M1 ag; fluorescence change (max-min) at 10 µM;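 active means fluorescence change differing from the plate's solvent-only control wells at 99.7% confidence in both duplicates, whether higher or lower; inconclusive means differs from solvent controls in only one of two duplicates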
Target sequence (P08485 whole entry, looked up): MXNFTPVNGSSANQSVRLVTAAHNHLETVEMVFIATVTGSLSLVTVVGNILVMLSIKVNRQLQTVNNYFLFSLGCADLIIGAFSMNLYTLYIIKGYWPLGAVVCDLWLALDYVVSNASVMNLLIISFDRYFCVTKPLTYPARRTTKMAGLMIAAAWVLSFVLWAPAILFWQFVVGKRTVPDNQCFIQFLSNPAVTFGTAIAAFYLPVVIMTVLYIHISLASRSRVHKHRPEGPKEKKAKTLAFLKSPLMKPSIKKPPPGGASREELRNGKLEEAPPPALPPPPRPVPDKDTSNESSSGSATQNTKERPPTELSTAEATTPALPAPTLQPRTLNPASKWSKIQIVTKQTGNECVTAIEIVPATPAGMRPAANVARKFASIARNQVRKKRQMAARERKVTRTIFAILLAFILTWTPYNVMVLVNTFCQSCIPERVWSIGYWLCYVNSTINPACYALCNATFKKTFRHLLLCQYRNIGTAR
M1 antag conf: confirmation of rat M1 muscarinic receptor antagonists; CHO-M1 cells, Fluo-4 calcium, ACh EC80 antagonism; stronger effect = lower value; 1,700 tested, 43% active; calcium response (max-min fluorescence) at 10 µM; shares compounds with M1 antag;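 active means calcium response below the same-plate mean of wells given acetylcholine alone at its 80%-effect dose, minus 3 SD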;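 further: raw fluorescence intensity difference in arbitrary instrument units and not normalized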
mGluR4 antag: selectivity test for M1 antagonists: human mGluR4 receptor. shares compounds with M1 antag. CHO-mGluR4 calcium flux, Fluo-4 fluorescence, glutamate EC80; stronger effect = lower value. fluorescence response (max-min) at 10 µM. 1,700 tested, 0.9% active;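 active means fluorescence response below the plate's average for near-maximal glutamate wells, less 3 SD of those wells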;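 further: raw unnormalized fluorescence span taken in the window right after glutamate addition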
Numbers without * were called inactive; i = inactive; ? = inconclusive; . = no result given.

SMILES	M1 antag	BAP1 inh	M1 ag	Abs 340nm	WNV NS2B-NS3 inh	Autofluor 339	M1 antag conf	mGluR4 antag	others
CCC(CC)C(=O)Nc1c2c(nn1-c1ccc(OC)cc1)CS(=O)C2 (stereo not given)	-3.3*	i	-2.4*	0.98	0.28	1.1	675	175	M1 agonist conf=?;M4 agonist ctr=-36
COC(=O)c1cc2ccsc2n1Cc1nc(-c2ccc(OC)cc2)oc1C	-5.5*	i	-0.95	1.1	-0.87	1	474*	240
COc1ccc(S(=O)(=O)N2CCCCCC2)cc1C(=O)OCc1c(C)noc1C	-0.54	i	0.05	0.99	-0.16	1.1	.	.
COC(=O)c1c(NC(=O)COc2ccc(OC)cc2)sc2c1CCC(C)C2 (stereo not given)	.	i	.	.	.	.	.	.
CCOC(=O)c1cnn(-c2ncnc3sc4c(c23)CCC4)c1N	-2.7*	i	-1.7	1	-0.29	1.1	617	204
CCOC(=O)N1CC=C2C(C#N)=C(N)C(C#N)(C#N)[C@H](c3ccc(OC(C)C)c(OCC)c3)[C@H]2C1	0.69	i	-1.2	1.1	1.5	1.2	.	.
Cc1cccc(Cn2c(N3CCCCC3C)nc3c2c(=O)[nH]c(=O)n3C)c1 (stereo not given)	-4.2*	i	0.38	1	-0.07	1	90*	179
O=S(=O)(Nc1ccccn1)c1ccc(C2CCCCC2)cc1	.	i	.	1	0.64	1.5	.	.
COc1ccc(-c2nnc(CSc3nc4ccccc4c(=O)n3CC3CCCO3)o2)cc1OC (stereo not given)	0.36	i	-0.9	0.99	-0.18	1.2	.	.
CCOC(=O)c1ccc(NC(=O)N2CCN(CCc3ccccc3)CC2)cc1	-2.2*	i	-2.4*	0.97	-0.23	1.1	459	192	M1 agonist conf=-1.7;M4 agonist ctr=-23
CCOc1ccccc1NC(=O)CC1Nc2cc(C)c(C)cc2NC1=O (stereo not given)	-2.6*	i	-2.3*	1.1	-0.04	1.6	597	232	M1 agonist conf=-10;M4 agonist ctr=-41
Cc1ccc(CN(C)CCc2ccccn2)cc1	-1.2	i	-0.18	1.1	0.97	1.1	.	.
CC1CCCCN1CCNC(=O)c1cc2c(=O)n(C)c3ccccc3c2n1C (stereo not given)	-4.2*	i	-2.7*	1.1	-0.61	1.8	419*	254	M1 agonist conf=-17;M4 agonist ctr=-25
CCOC(=O)Cc1c(C)nc2cc(-c3ccc(C)cc3)[nH]n2c1=O	0.033	i	1.9	1.1	-0.69	1.9	.	.
CCCSc1cccc(C#N)c1C#N	.	i	.	.	.	.	.	.
CCOC(=O)C1CCN(c2ncnc3c2oc2ccccc23)CC1	0.096	i	2.7	1	0.26	0.97	.	.
Cn1c(SCc2nc3ccccc3n2CCO)nc2ccccc21	-2.6*	i	-0.59	1.1	-0.67	1.2	647	225
CC(CCN(C)C)OC(=O)c1ccc(C(C)c2ccccc2)o1 (stereo not given)	-4.4*	i	0.25	1	-0.24	1.1	349*	223
CCn1c(CSc2ncccn2)nnc1SCC(=O)N1CCc2ccccc21	-5.4*	i	-0.95	1	0.52	1.1	474	225
CC(=O)NC(=O)c1cc2ccccc2oc1=Nc1ccc(I)cc1	.	i	.	.	.	.	.	.
O=S(=O)(c1ccccc1)c1cccc(S(=O)(=O)N2CCCCC2)c1	.	i	.	0.99	-0.64	1.1	.	.
N#CC1=C(N)Oc2n[nH]c(-c3cccs3)c2C1c1ccsc1 (stereo not given)	0.15	.	0.43	1.1	-0.53	1.1	.	.
CC(=O)Nc1cccc(Oc2ccc3c(c2)C(=O)N(CCC(=O)O)C3=O)c1	1.2	i	0.86	1	0.63	1.1	.	.
Cn1c(=O)n(C)c2nc([N+](=O)[O-])c(Cl)cc21	.	i	.	.	.	.	.	.
CCc1nnc(NC(=O)c2ccc(N3C(=O)CCC3=O)cc2)s1	-3.1*	i	-2.5*	1.1	0.82	0.99	694	199	M1 agonist conf=?;M4 agonist ctr=0.15
SMILES	M1 antag	BAP1 inh	M1 ag	Abs 340nm	WNV NS2B-NS3 inh	Autofluor 339	M1 antag conf	mGluR4 antag	others
CCN(CC)c1ccc(NS(=O)(=O)c2ccc3c(c2)oc(=O)n3C)c(C)c1	-0.014	i	-0.23	1.1	0.07	1.1	.	.
Cn1c(=O)n(CCOc2ccccc2Cl)c2ccccc21	-3.5*	i	1.1	1	0.18	1.1	392*	214
O=C(c1ccc(Br)o1)N1CCN(c2ccc3nnc(-c4ccccc4)n3n2)CC1	-6.4*	i	0.91	0.98	0.56	1.1	264*	225
Oc1c(CN2CCCCC2)cc(COCc2ccccc2)c2cccnc12	-5.4*	i	-0.46	0.99	0.45	1.3	410*	272
CC(C)COC(=O)C(C#N)c1nc2ccccc2nc1N1CCN(Cc2ccccc2)CC1 (stereo not given)	-1.3*	i	-2.3*	1	0.82	1.3	631	178	M1 agonist conf=8.3;M4 agonist ctr=-8.4
CCOc1ccc(N=Cc2c(O)cc(C)oc2=O)cc1	-10*	i	-3.4*	1.1	0.71	1.1	688	203	M1 agonist conf=-13;M4 agonist ctr=?
O=C(Nc1ccc([N+](=O)[O-])cc1Cl)c1cccc(C(=O)Nc2ccc([N+](=O)[O-])cc2Cl)n1	.	i	.	.	.	.	.	.
CCOC(=O)C1CCCN(CC(=O)Nc2c(C(=O)OC)[nH]c3ccccc23)C1 (stereo not given)	-5.8*	i	-0.11	1	-0.16	1.8	552*	147
CN(C)c1ccc(C2C3=C(CCCC3=O)OC3=C2C(=O)CCC3)cc1	-10*	i	-0.16	1	0.61	1	400*	216
Cc1ccc(S(=O)(=O)NCCCC(=O)C=[N+]=[N-])cc1	-3.3*	i	-0.66	1.1	1.5	1.1	610	240
CN1CCCN(C2CC(=O)N(c3ccc(Br)cc3)C2=O)CC1 (stereo not given)	.	i	.	.	.	.	.	.
CC12C=CC(C)(O1)C1C(=O)N(c3cccc4ccccc34)C(=O)C12 (stereo not given)	.	i	.	.	.	.	.	.
O=C1C(Cl)=C(N2CCCCCC2)C(=O)N1c1ccccc1	-3.1*	i	0.13	1	-0.34	1	219*	148
O=C(Oc1ccc(N(C(=O)c2ccncc2)S(=O)(=O)c2ccccc2)c2ccccc12)c1ccncc1	.	i	.	.	.	.	.	.
O=S(=O)(Nc1nc2ccccc2[nH]1)c1ccc(Cl)cc1	-16*	i	0.16	1	0.37	0.98	70*	246
